According to PubChem BioAssay (Tox21):
Unmarked numbers belong to inactive results. Results filed as inconclusive are left out. Where a call stands in place of a potency, no number is given. Activity calls are given as the source filed them. Unless noted, calls follow the shape of the full dose curve.

What was measured:
[1] = Nuclear factor erythroid 2-related factor 2/antioxidant responsive element (Nrf2/ARE) small molecule agonists: qHTS cell viability counter screen in human keratinocytes (AID 1919968; active = well fitted curve in the direction sought with a large enough effect in the repeat runs; an effect the other way counts as inactive or inconclusive; also: nearly all actives have a fitted effect of over 55% in size; also: potency is read from the fitted curve at half-maximal effect)
Summary of the method: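 Cells of the KeratinoSens line were plated at 1,500 per well and left for 5 h before compound transfer from DMSO stocks. After a 23 h incubation (37 C, 5% CO2), CellTiter-Fluor was added. Signal was taken as fluorescence intensity 1 h later.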

[2] = target: Gonadotropin-releasing hormone receptor (Homo sapiens) (UniProt P30968); experiment: Human gonadotropin-releasing hormone receptor (GnRHR) small molecule agonists, calcium flux assay in GnRHR-HEK293 cells (AID 1920063); also: nearly all actives have a fitted effect of over 35% in size
Sequence of Gonadotropin-releasing hormone receptor (Homo sapiens) (P30968 whole entry, looked up): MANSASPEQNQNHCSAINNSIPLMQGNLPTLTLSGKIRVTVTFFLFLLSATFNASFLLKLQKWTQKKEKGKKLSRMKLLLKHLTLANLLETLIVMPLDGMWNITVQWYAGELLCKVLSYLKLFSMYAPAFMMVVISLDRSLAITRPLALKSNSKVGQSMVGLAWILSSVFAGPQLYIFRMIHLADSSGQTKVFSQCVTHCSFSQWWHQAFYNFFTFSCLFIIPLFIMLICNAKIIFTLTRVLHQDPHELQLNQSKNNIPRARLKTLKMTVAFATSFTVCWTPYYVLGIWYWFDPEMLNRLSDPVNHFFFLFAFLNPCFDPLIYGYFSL
Summary of the method: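 Compounds dissolved in DMSO are pin-transferred onto dye-loaded GnRHR-HEK293 cells, which were seeded 18 h before at 37 C/5% CO2. Calcium signal is read as fluorescence intensity at 1 s intervals for 3 min.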

[3] = target: KiSS-1 receptor (Homo sapiens) (UniProt Q969F8); experiment: Human kisspeptin (KISS1R) small molecule agonists, calcium flux assay in KISS1R-HEK293 cells (AID 1920064; active = well fitted curve in the direction sought with a large enough effect in the repeat runs; an effect the other way counts as inactive or inconclusive)
Sequence of KiSS-1 receptor (Homo sapiens) (Q969F8 whole entry, looked up): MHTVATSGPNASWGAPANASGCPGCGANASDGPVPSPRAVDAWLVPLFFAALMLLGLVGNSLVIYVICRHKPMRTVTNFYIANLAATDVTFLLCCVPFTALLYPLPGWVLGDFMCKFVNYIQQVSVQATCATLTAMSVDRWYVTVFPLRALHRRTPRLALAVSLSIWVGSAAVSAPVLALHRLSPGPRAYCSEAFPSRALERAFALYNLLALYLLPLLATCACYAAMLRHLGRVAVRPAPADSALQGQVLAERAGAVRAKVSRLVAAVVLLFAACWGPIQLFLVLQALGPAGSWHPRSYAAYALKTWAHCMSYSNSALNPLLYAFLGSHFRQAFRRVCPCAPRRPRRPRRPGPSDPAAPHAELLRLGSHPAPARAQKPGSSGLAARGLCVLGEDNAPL
Summary of the method: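 Cell line: HEK293, stable human KISS1R. Dye loading 1 h at 37 C after 18 h culture. Read: kinetic fluorescence, 480/540 nm, 3 min at 1 s intervals.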

[4] = G protein-coupled receptor (GPCR) small molecule agonists, calcium flux assay: HEK293 wild type cell line counter screen (AID 1920065)
Summary of the method: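 Tox21 10K compounds, 15 concentrations each in triplicate, pin-transferred in DMSO onto dye-loaded cells; kinetic read at 480/540 nm for 3 min, 1 s intervals.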

[5] = p53 small molecule agonists, cell-based qHTS assay with rat liver microsomes (AID 1963578)
Summary of the method: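 Cells carrying a p53 response element–beta-lactamase reporter were plated and rested 5 h, then dosed with compound in DMSO plus rat liver microsomes and NADPH, each at 0.5 mg/mL final. After 16 h at 37 C, LiveBLAzer substrate was added for 2 h.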

[6] = p53 small molecule agonists, cell-based qHTS assay with human liver microsomes: qHTS cell viability counter screen (AID 1963579); also: nearly all actives have a fitted effect of over 45% in size
Summary of the method: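 Cytotoxicity counter screen: p53RE-bla, 4,000 cells/well; 5 h settle, 37 C/5% CO2; cpd + HLM 0.5 mg/mL + NADPH 0.5 mg/mL (final); 16 h, 37 C; CellTiter-Glo, 30 min RT, luminescence.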

[7] = p53 small molecule agonists, cell-based qHTS assay with rat liver microsomes: qHTS cell viability counter screen (AID 1963580); also: nearly all actives have a fitted effect of over 45% in size; also: potency is read from the fitted curve at half-maximal effect
Summary of the method: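 Counter screen for cytotoxicity under metabolic activation: rat liver microsomes and NADPH, 0.5 mg/mL final each, added with compounds to p53RE-bla HCT-116 cells; 16 h at 37 C, then ATP luminescence read.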

[8] = p53 small molecule agonists, cell-based qHTS assay: qHTS cell viability counter screen (AID 1963581); also: nearly all actives have a fitted effect of over 45% in size
Summary of the method: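 ATP content measured by luminescence in HCT-116 p53RE-bla cells treated 16 h at 37 C, same wells as the reporter screen.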

[9] = p53 small molecule agonists, cell-based qHTS assay (AID 1963582; active = well fitted activation curve with a large enough effect in the signal ratio in the repeat runs, not every such curve was filed as active; the % refers to the signal ratio)
Summary of the method: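 16 h compound exposure (37 C) of p53 response element–bla cells, preceded by 5 h recovery at 37 C/5% CO2; read-out via LiveBLAzer B/G FRET substrate, 2 h RT, fluorescence intensity.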

[10] = target: 5-hydroxytryptamine receptor 2A (Homo sapiens) (UniProt P28223); experiment: 5-hydroxytryptamine receptor 2A (HTR2A) small molecule agonists, cell-based qHTS assay (AID 1963587); also: nearly all actives have a fitted effect of over 30% in size
Sequence of 5-hydroxytryptamine receptor 2A (Homo sapiens) (P28223 whole entry, looked up): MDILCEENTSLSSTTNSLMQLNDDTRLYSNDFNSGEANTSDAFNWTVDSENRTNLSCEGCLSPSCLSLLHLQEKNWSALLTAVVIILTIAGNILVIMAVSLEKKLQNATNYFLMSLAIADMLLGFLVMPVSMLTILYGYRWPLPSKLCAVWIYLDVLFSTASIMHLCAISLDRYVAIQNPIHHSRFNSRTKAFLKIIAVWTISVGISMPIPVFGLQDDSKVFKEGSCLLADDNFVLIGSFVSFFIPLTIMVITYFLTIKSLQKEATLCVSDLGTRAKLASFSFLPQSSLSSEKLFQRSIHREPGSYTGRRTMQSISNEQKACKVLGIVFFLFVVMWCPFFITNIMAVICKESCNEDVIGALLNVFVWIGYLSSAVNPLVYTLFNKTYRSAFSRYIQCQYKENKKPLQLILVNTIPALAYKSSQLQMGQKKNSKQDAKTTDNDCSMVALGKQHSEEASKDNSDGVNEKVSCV
Summary of the method: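 HTR2A-CHO cells, plated 18 h at 37 C/5% CO2, dye-loaded 1 h at 37 C; compounds in DMSO added by pin tool (agonist mode). Intracellular calcium flux read as kinetic fluorescence on FDSS over 2 min at 1 s intervals.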

[11] = target: Muscarinic acetylcholine receptor M1 (Homo sapiens) (UniProt P11229); experiment: Cholinergic receptor muscarinic 1 (CHRM1) small molecule antagonists, cell-based qHTS assay (AID 1963588); also: nearly all actives have a fitted effect of over 40% in size
Sequence of Muscarinic acetylcholine receptor M1 (Homo sapiens) (P11229 whole entry, looked up): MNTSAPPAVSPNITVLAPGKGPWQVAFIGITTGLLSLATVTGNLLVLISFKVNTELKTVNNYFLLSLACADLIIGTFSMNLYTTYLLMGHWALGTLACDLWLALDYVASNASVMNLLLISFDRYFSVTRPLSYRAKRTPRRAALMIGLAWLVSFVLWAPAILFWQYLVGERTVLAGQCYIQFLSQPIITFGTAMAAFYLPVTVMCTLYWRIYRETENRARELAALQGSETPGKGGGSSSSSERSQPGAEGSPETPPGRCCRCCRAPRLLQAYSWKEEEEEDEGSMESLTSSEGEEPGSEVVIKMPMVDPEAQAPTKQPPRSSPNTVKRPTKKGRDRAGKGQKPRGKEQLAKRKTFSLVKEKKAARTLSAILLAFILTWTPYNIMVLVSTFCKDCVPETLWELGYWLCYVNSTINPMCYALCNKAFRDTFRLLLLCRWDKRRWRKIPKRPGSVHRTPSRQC
Summary of the method: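 Compounds were tested at 15 concentrations in three independent runs. Dye-loaded CHRM1-CHO cells were exposed 5 min at room temperature before stimulation by acetylcholine added at 50nM. Intracellular calcium was read kinetically on FDSS for 3 min.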

[12] = target: Muscarinic acetylcholine receptor M1 (Homo sapiens) (UniProt P11229); experiment: Cholinergic receptor muscarinic 1 (CHRM1) small molecule agonists, cell-based qHTS assay (AID 1963589); also: nearly all actives have a fitted effect of over 35% in size
Summary of the method: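 Homogeneous fluorescence calcium flux, agonist mode. Human M1-expressing CHO cells; compound dosed at 15 concentrations, three independent runs; signal sampled every 1 sec.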

[13] = cAMP Responsive Elements (CRE) small molecule agonists, cell-based qHTS assay (AID 1963590)
Summary of the method: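 HEK 293T cells stably bearing CRE-bla were plated at 2,000 cells per well and rested 18 h. Compounds, positive controls or DMSO were added for 3 h at 37 C. LiveBLAzer B/G substrate was then loaded for 2 h at room temperature.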

[14] = cAMP Responsive Elements (CRE) small molecule antagonists, cell-based qHTS assay (AID 1963591; active = well fitted inhibition curve with a large enough effect in the signal ratio in the repeat runs, not every such curve was filed as active; the % refers to the signal ratio)
Summary of the method: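 First, CRE-bla HEK293T cells settled 18 h at 37 C. Next, compound and 0.25 uM final NKH477 were applied for 3 h. Last, LiveBLAzer B/G substrate was loaded for 2 h at room temperature.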

[15] = target: Beta-2 adrenergic receptor (Homo sapiens) (UniProt P07550); experiment: Adrenergic beta2 receptor (ADRB2) small molecule antagonists, cell-based qHTS assay (AID 1963592); also: nearly all actives have a fitted effect of over 50% in size; also: potency is read from the fitted curve at half-maximal effect
Sequence of Beta-2 adrenergic receptor (Homo sapiens) (P07550 whole entry, looked up): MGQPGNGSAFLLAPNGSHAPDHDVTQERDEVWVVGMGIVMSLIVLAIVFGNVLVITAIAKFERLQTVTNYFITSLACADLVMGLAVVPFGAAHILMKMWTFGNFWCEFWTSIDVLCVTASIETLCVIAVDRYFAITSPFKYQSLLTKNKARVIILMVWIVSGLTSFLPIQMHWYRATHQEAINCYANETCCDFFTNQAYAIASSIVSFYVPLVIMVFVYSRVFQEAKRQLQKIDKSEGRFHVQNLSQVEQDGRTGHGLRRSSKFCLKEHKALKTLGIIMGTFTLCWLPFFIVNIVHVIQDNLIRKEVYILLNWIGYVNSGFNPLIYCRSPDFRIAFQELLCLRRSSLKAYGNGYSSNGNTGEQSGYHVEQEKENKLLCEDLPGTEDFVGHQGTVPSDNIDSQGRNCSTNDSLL
Summary of the method: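 Assay format: CHO-ADRB2 cells, 18-20hr seeding at 37C/5% CO2, then compound plus 1nM isoproterenol agonist mix for 0.5hr RT. Homogeneous time-resolved fluorescence cAMP detection after 1hr, expressed as 665/615 nm ratio.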

[16] = target: Beta-2 adrenergic receptor (Homo sapiens) (UniProt P07550); experiment: Adrenergic beta2 receptor (ADRB2) small molecule agonists, cell-based qHTS assay (AID 1963593);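 also: CHO cells stably overexpressing human ADRB2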
Summary of the method: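 CHO cells stably over-expressing ADRB2 were plated overnight at 37C, then dosed with compounds plus a stimulation mix containing 100uM IBMX and 25uM Ro-20-1724 for 0.5hr at room temperature. cAMP was measured by HTRF competition, 1hr.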

[17] = target: D(2) dopamine receptor (Homo sapiens) (UniProt P14416); experiment: Dopamine D2 receptor (DRD2) small molecule agonists, cell-based qHTS assay (AID 1963594); also: nearly all actives have a fitted effect of over 35% in size
Sequence of D(2) dopamine receptor (Homo sapiens) (P14416 whole entry, looked up): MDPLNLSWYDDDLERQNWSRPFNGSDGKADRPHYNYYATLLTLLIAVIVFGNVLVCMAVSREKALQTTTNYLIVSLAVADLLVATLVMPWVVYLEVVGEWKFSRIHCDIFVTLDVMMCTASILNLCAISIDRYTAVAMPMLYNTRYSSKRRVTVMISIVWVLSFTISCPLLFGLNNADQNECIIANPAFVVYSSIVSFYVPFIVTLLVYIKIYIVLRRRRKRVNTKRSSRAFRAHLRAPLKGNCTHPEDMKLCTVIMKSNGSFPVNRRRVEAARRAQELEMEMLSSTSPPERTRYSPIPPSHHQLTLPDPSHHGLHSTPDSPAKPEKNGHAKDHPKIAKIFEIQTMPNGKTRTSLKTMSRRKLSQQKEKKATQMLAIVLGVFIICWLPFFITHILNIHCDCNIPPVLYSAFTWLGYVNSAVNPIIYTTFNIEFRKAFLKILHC
Summary of the method: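 HEK293 cells stably expressing DRD2 were cultured 24 h at 37 C, then given Ro20-1724 (0.1 mM final) and compounds for 10 min at room temperature. NKH477 (200nM) was then added for 30 min. cAMP was read by HTRF.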

[18] = target: D(2) dopamine receptor (Homo sapiens) (UniProt P14416); experiment: Dopamine D2 receptor (DRD2) small molecule antagonists, cell-based qHTS assay (AID 1963595; active = well fitted inhibition curve with a large enough effect in the signal ratio in the repeat runs, with a control signal flat; the % refers to the signal ratio)
Summary of the method: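 Cells were plated and grown for 24 h at 37 °C. Ro20-1724 (0.1 mM final) went in first, then compound for 10 min. NKH477 (200 nM) with quinpirole (12 nM) followed for 30 min at RT, then HTRF detection reagents for 1 h.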

[19] = p53 small molecule agonists, cell-based qHTS assay with human liver microsomes (AID 1963577); also: potency is read from the fitted curve at half-maximal effect
Summary of the method: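 Fluorescence of the beta-lactamase reporter in p53RE-bla cells, detected with LiveBLAzer substrate (2 h, room temperature, dark), served as the read-out after 16 h compound exposure at 37 C with human liver microsomes and NADPH, each 0.5 mg/mL final.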

[20] = target: 5-hydroxytryptamine receptor 2A (Homo sapiens) (UniProt P28223); experiment: 5-hydroxytryptamine receptor 2A (HTR2A) small molecule antagonists, cell-based qHTS assay (AID 1963586); also: nearly all actives have a fitted effect of over 45% in size; also: potency is read from the fitted curve at half-maximal effect
Summary of the method: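 CHO cells stably expressing human HTR2A were plated for 18 h at 37 C, then loaded with calcium dye for 1 h. Compounds were preincubated 5 min at room temperature before DOI (4 nM solution) was added. Kinetic fluorescence was read for 3 min.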

SMILES | Potency [1] | Potency [2] | Potency [3] | Potency [4] | Potency [5] | Potency [6] | Potency [7] | Potency [8] | Potency [9] | Potency [10] | Potency [11] | Potency [12] | Potency [13] | Potency [14] | Potency [15] | Potency [16] | Potency [17] | Potency [18] | Potency [19] | Potency [20]
COc1cc(OC)nc(NC(=O)NS(=O)(=O)c2ncccc2OCC(F)(F)F)n1 | inactive | inactive | inactive | inactive | inactive | inactive | inactive | inactive | inactive | inactive | inactive | inactive | inactive | inactive | inactive | inactive | inactive | inactive | – | –
Oc1ccc2[nH]cc(CCCCN3CC=C(c4ccccc4)CC3)c2c1 | inactive | inactive | inactive | inactive | – | inactive | inactive | inactive | inactive | inactive | inactive | inactive | – | – | 26.6 µM (active) | – | – | inactive | inactive | 0.818 µM (active)
CCCCC/C=C\C/C=C\C/C=C\C/C=C\CCCC(=O)NCC(=O)O | inactive | inactive | inactive | inactive | inactive | inactive | inactive | – | – | – | inactive | inactive | – | – | inactive | inactive | – | inactive | – | 14.5 µM (active)
CN/C(=N\[N+](=O)[O-])NCC1CCOC1 (stereo unspecified) | inactive | inactive | inactive | inactive | inactive | inactive | inactive | inactive | inactive | inactive | inactive | inactive | inactive | inactive | inactive | inactive | inactive | inactive | – | inactive
CCN(CC)C(=O)Cl | inactive | inactive | inactive | inactive | inactive | – | inactive | inactive | inactive | inactive | inactive | inactive | inactive | inactive | inactive | inactive | inactive | inactive | inactive | –
OCCCBr | inactive | inactive | inactive | inactive | inactive | – | 1.45 µM (active) | – | inactive | inactive | inactive | inactive | inactive | inactive | – | – | – | inactive | inactive | inactive
CCOP(=S)(OCC)Oc1ncn(-c2ccccc2)n1 | inactive | inactive | inactive | inactive | – | inactive | inactive | inactive | inactive | inactive | inactive | inactive | – | – | inactive | – | inactive | inactive | 2.89 µM (active) | inactive
C=CCC1(C(C)CC)C(=O)NC(=O)NC1=O (stereo unspecified) | inactive | inactive | inactive | inactive | inactive | – | inactive | inactive | inactive | inactive | inactive | inactive | inactive | – | inactive | inactive | inactive | inactive | – | inactive
Clc1ccc(CSC(Cn2ccnc2)c2ccc(Cl)cc2Cl)cc1 (stereo unspecified) | 29.8 µM (active) | inactive | inactive | inactive | inactive | – | inactive | – | – | – | – | – | inactive | – | inactive | inactive | inactive | inactive | inactive | –
CC(C)C(Nc1ccc(C(F)(F)F)cc1Cl)C(=O)OC(C#N)c1cccc(Oc2ccccc2)c1 (stereo unspecified) | inactive | inactive | inactive | inactive | inactive | – | inactive | inactive | – | inactive | inactive | inactive | – | inactive | inactive | – | inactive | inactive | inactive | –
FC(F)(F)c1cccc(C2=CCN(CCc3ccc4ccccc4c3)CC2)c1 | inactive | inactive | inactive | inactive | inactive | inactive | inactive | inactive | inactive | inactive | inactive | – | inactive | – | inactive | – | – | – | – | inactive
CN1[C@@H]2CC[C@H]1CC(O)C2 (stereo partly specified) | inactive | inactive | inactive | inactive | – | – | inactive | – | inactive | inactive | inactive | inactive | inactive | inactive | inactive | – | inactive | inactive | inactive | inactive
CC(Cl)C(C)Cl (stereo unspecified) | inactive | inactive | inactive | inactive | – | inactive | inactive | inactive | – | inactive | inactive | inactive | inactive | – | inactive | – | inactive | inactive | inactive | inactive
CO/C=C(/C(=O)OC)c1ccccc1Oc1cc(Oc2ccccc2C#N)ncn1 | 6.11 µM (active) | inactive | inactive | inactive | – | – | – | – | – | inactive | inactive | inactive | – | – | – | – | – | – | inactive | –
O=[N+]([O-])c1ccccc1CCl | inactive | inactive | inactive | inactive | inactive | – | inactive | inactive | inactive | inactive | inactive | inactive | inactive | – | inactive | – | inactive | inactive | inactive | inactive
N#CSCc1ccccc1 | inactive | inactive | inactive | inactive | inactive | inactive | – | inactive | – | inactive | inactive | inactive | inactive | – | inactive | inactive | inactive | inactive | inactive | inactive
